Assay outcomes: PubChem BioAssay, National Center for Advancing Translational Sciences (NCATS)
In the library only some 4.8% were active in any assay of this set; here they are far more common.
Casp1 inh: allosteric or competitive inhibitors of human caspase-1; hit rate 0.03% among 75,000; Caspase-1 enzyme, Ac-WEHD-AFC fluorogenic rate; Potency, µM (series often up to 57.5 µM), for the others: top-dose activity change, negative = inhibition, hits mostly inhibitors; AID 900;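 further: plate controls were vehicle for no effect and no substrate for full effect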
ERK AVP inh: blocks ERK signaling stimulated by vasopressin | HEK293-V1b, vasopressin-stimulated pERK AlphaScreen | Potency, µM (highest dose often 57.5 µM), without a hit: at the top dose activity, negative = inhibition, actives largely listed as inhibitors | hit rate 0.99% among 72,000; further: on the % scale 0 is the no-effect control and ±100 the full control effect; nearly all actives have a fitted effect of over 55% in size
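Overnight-seeded V1b-HEK293 cells in 1% FBS got compound, then vasopressin (25 nM final, 5 min, 37C), then lysis buffer. AlphaScreen detection of phospho-ERK; activity normalized to basal and full-stimulation controls.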
HEK293 cAMP ctrl: raises cAMP in parental HEK293 cells, TSHR agonist counter-screen. parental HEK293 CNG cAMP sensor, membrane potential fluorescence. Potency, µM (series often up to 57.1 µM), for the others: at the top dose activation, actives largely listed as activators. hit rate 2.5% among 73,000. AID 938; further: % of control where 0% means no effect; nearly all actives have a fitted effect of over 55% in size
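Parental HEK 293 cells stably expressing a cAMP-gated CNG channel were loaded with membrane potential dye containing 100 uM RO 20-1724 for 60 min. Compound added for 30 min; depolarization read as fluorescence intensity at 590 nm.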
ALOX15 inhib: inhibitors of human 15-lipoxygenase (ALOX15) | purified 15hLO-1, xylenol orange hydroperoxide absorbance | hit rate 1.4% among 74,000 | P16050 | Potency, µM (series often up to 57.1 µM), inactives show at the top dose activity change, negative = inhibition, hits mostly inhibitors; further: on the % scale 0 is the no-effect control and ±100 the full control effect; nearly all actives have a fitted effect of over 55% in size
Target sequence (P16050 whole entry, looked up): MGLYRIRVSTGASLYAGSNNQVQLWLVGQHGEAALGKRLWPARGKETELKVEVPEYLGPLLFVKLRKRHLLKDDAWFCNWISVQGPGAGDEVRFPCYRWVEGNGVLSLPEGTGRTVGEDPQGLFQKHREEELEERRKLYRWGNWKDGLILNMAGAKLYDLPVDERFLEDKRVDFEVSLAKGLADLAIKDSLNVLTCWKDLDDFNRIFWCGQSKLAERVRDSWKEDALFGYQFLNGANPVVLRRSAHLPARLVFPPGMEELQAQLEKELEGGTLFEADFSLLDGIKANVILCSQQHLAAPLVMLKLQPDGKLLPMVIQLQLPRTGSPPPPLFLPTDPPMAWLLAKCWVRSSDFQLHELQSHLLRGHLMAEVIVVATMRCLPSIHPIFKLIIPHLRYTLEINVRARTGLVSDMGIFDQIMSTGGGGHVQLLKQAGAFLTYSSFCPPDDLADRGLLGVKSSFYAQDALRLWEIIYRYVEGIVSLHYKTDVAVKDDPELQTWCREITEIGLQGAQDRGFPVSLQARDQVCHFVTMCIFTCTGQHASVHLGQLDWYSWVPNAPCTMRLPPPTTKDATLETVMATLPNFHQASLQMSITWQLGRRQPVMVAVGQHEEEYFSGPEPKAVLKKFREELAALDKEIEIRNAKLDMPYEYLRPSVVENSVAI
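Inhibition is scored from a chromogenic endpoint. After 15 min enzyme-compound contact, arachidonic acid (50 uM final) reacts 6 min with 40 nM 15hLO-1 at room temperature, then Fe-XO reagent is added for 30 min and absorbance ratio recorded.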
TSHR ag: TSH receptor (human) agonism | HEK293-CNG-TSHR cells (CNG channel as cAMP sensor), membrane potential dye, cAMP | hit rate 0.48% among 73,000 | Potency, µM (top dose mostly 57.1 µM), for inactives: at the top dose activation, hits mostly activators | P16473; active means well fitted activation curve with a large enough effect in the main read-out, with a control signal flat, not every such curve was filed as active; inconclusive means small, poorly fitted or top-dose-only effect, or a change in a side signal; inactive means no such curve, though single readings can be large or run the other way; % of control where 0% means no effect;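 further: the control signal comes from parental cells without the receptor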
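HEK 293 cells stably expressing TSHR and a cAMP-gated CNG channel; parental CNG-only cells as counterscreen. Cells preloaded 60 min with membrane potential dye plus 100 uM RO 20-1724, then compound 30 min; fluorescence read at 590 nm.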
Caspase-7 inhib: caspase-7 (human) inhibition, allosteric or competitive. P55210. recombinant caspase-7, Ac-DEVD-AFC fluorescence rate. Potency, µM (doses to about 57.5 µM), inactives show at the top dose activity change, negative = inhibition, actives largely listed as inhibitors. hit rate 0.02% among 75,000; active means well fitted inhibition curve with a large enough effect in the main read-out, with a control signal flat, not every such curve was filed as active; inconclusive means small, poorly fitted or top-dose-only effect, or a change in a side signal; further: % of control where 0% means no effect
* marks the source's active call; other numbers are inactive results; ? = inconclusive; . = no result given; ! = not active in a repeat; [ ] = remark or other dose. Unless noted, the call rests on the fitted dose curve; in most records, active means well fitted curve in the direction sought with a large enough effect; inconclusive means small, poorly fitted or top-dose-only effect, or another doubt; inactive means no such curve, though single readings can be large; an effect the other way counts as inactive or inconclusive. Potency means the concentration at half of the fitted maximal effect.

SMILES	Casp1 inh	ERK AVP inh	HEK293 cAMP ctrl	ALOX15 inhib	TSHR ag	Caspase-7 inhib
Fc1ccccc1N1CCN(CCCNc2ccc3nncn3n2)CC1	-3%	11%	?	-5%	?	-1%
CCNc1ncc2ncc(=O)n(Cc3cccs3)c2n1	-7%	-30%	?	6%	?	-13%
CC1(O)CC2C(CC1O)C2(C)C (stereo not given)	0%	3%	.	-2%	.	-3%
CNC(=O)[C@@H]1O[C@@H](n2cnc3c(N)ncnc32)[C@@H](O)[C@H]1O	4%	-4%	3.2µM*	-4%	?	1%
N#Cc1ccc2c(c1)N(CCCN1CCC(O)CC1)c1ccccc1S2	-9%	35%	.	4%	.	-18%
O=C(OCC(=O)N1CCN(C(=O)c2ccco2)CC1)c1sc2ccccc2c1Cl	-1%	16%	10%	-6%	-5%	0%
O=C1CC(N2CCN(c3ccc(O)cc3)CC2)C(=O)N1Cc1cccs1 (stereo not given)	-2%	-15%	9%	13µM*	-9%	0%
CCCCC(C=O)CC (stereo not given)	-4%	9%	?	-2%	?	-2%
CN(Cc1ccco1)c1ncnc2ccc(-c3ccoc3)cc12	1%	-27%	16µM*	2%	?	-10%
C[C@@H](C(=O)NCc1ccccc1)[C@H]1C[C@]1(C)[C@H](NC(=O)OCc1ccccc1)c1ccccc1	-1%	9%	16µM*	.	?	-4%
O=C(Nc1ccc(N2CCOCC2)cc1)Nc1ccc2nc(-c3ccco3)c(-c3ccco3)nc2c1	?	-23%	-29%	4µM*	-51%	-23%
Cc1occc1-c1nc(-c2ccccn2)no1	-4%	-14%	0%	0%	4%	-1%
CN1CCN(c2ncc3nc(-c4ccc(F)cc4)c(=O)n(Cc4cccs4)c3n2)CC1	.	20µM*	-15%	-4%	-3%	?
NC1(C(=O)O)CC(C(=O)O)C1 (stereo not given)	-9%	15%	6%	20µM*!	1%	1%
O=C(c1ccc(Cl)c(Cl)c1)N(Cc1ccco1)c1ccc(O)cc1	0%	-16%	?	?	?	13µM*
COc1ccc(Nc2ccc3c(c2)=NC2(CCCCC2)[N+]=3[O-])cc1	-10%	16µM*	-63%	?	?	-3%
CCCc1cc2c(c(=O)o1)C(O)C1OC1C2=O (stereo not given)	3%[11.5 µM]	23%[11.5 µM]	-6%[11.4 µM]	?	-11%[11.4 µM]	-1%[11.5 µM]
C=C[C@@]1(C)C=C2CC[C@@H]3[C@](C)(CCC[C@@]3(C)C(=O)O)[C@H]2CC1	.	.	-22%	.	-14%	.
CC(CCc1ccccc1)NC(=O)c1cc2sccc2n1C (stereo not given)	-2%	.	41%	?	25µM*	-3%
CCOC(=O)N1CCC(Nc2c(OCC)c(=O)c2=O)CC1	4%	10%	3%	6%	0%	-8%
CN1CCN(S(=O)(=O)c2ccc(N)cc2)CC1	2%	.	19%	0%	-4%	1%
COc1cccc(C2CC(c3ccccc3C)n3nc(N)nc3N2)c1 (stereo not given)	-1%	-22%	7%	5%	0%	-2%
Cc1onc(-c2ccccc2Cl)c1-c1nc(-c2ccccn2)no1	-4%	-13%	32µM*	-6%	?	-1%
Cc1oc(C)c2c(=O)ccc3c(c12)OC(N)=C(C#N)C3c1ccccc1 (stereo not given)	?	-16%	7%	?	20%	-25%
CC(=O)NCCc1ccc(O)c(O)c1	-1%	10%	6%	-17%	0%	-2%
SMILES	Casp1 inh	ERK AVP inh	HEK293 cAMP ctrl	ALOX15 inhib	TSHR ag	Caspase-7 inhib
COc1nc(Nc2ccc(O)cc2)nc(OC(C(F)(F)F)C(F)(F)F)n1	-1%	2µM*	-1%	25µM*	8%[11.4 µM]	1%
CC(CCc1ccccc1)NC(=O)C1CCCN(C(=O)c2cc3sccc3n2C)C1 (stereo not given)	-1%	25µM*	?	-14%	?	-2%
O=C(Nc1ccc2c(c1)OCO2)c1cccc2c1C(=O)N(C1CCCCC1)C2	-1%	40%	19%	-11%	3.2µM*	-7%
Cc1cccc(NC(=O)C2c3ccccc3C(=O)N3CCc4ccccc4C23)n1 (stereo not given)	2%	?	30%	0%	20%	0%
CCCc1c(OCCCOc2ccc(OCC(=O)O)cc2)ccc(C(C)=O)c1O	-4%	-1%	0%	-4%	-3%	-1%
CCC(c1nnnn1Cc1ccc(F)cc1)N1CCN(C2CCCCC2)CC1 (stereo not given)	-3%	10%	0.63µM*	7%	?	-3%
COc1cccc(/C=N/n2c(-c3ccco3)nc3ccccc3c2=O)c1	-2%	-1%	16µM*	5%	?	-1%
O=C(c1ccc2nc(-c3ccco3)c(-c3ccco3)nc2c1)N1CCN(c2ccccc2)CC1	.	?	5%	3.2µM*	0%	?
Cc1nc2sc3c(c2c(=O)n1/N=C/c1ccco1)CCCC3	0%	-12%	25µM*	3%	?	0%
Cc1cc(N2CCN(c3ccccc3)CC2)n2c(n1)nc1ccccc12	-7%	-6%	25µM*	8%	?	-6%
CCn1c(C(=O)N2CCCC(C(=O)NCCc3ccc(C)cc3)C2)cc2sccc21 (stereo not given)	-4%	?	?	-24%	?	-2%
O=C1c2ccc(Oc3ccc4c(c3)C(=O)N(CCCCO)C4=O)cc2C(=O)N1CCCCO	2%	20µM*	1%	11%	10%	-1%
CC(C)=CCC/C(C)=C/COc1c2occc2cc2ccc(=O)oc12	-7%	-1%	.	?	.	-6%
Clc1ccc(N2CCN(c3ncnc4c3oc3ccccc34)CC2)cc1	-2%	16%	?	22%	?	-2%
CC(=O)OC[C@@H]1O[C@@H](O/N=C2/C[C@@H](O)[C@@H](O)[C@@H]3[C@@H]4C(=O)N([C@@H](C)c5ccccc5)C(=O)[C@H]4CC[C@H]23)[C@H](OC(C)=O)[C@H](OC(C)=O)[C@@H]1OC(C)=O	-2%[11.5 µM]	-6%[11.5 µM]	3%[11.4 µM]	7%[11.4 µM]	-7%[11.4 µM]	0%[11.5 µM]
Cc1cccc(NC(=O)c2cc(-c3ccco3)nc3ccccc23)n1	-10%	-12%	25µM*	?	?	-7%
Cc1noc(C)c1-c1nccc(NCc2ccccc2)n1	-1%	-8%	?	16µM*	?	2%
CC1(C)N=C(c2ccc(Cl)cc2)C(=O)N1	0%	20%	-4%	-6%	-6%	1%
COC(=O)c1cc(OC)c(OC)cc1NC(=O)c1c(C)noc1C	2%	-8%	11%	7%	-3%	-4%
N#Cc1c(NCCCO)nc(NCc2ccccc2)c2c1CCN(Cc1ccccc1)C2	.	-12%	-42%	5µM*	?	?
O=C(NCc1ccc2c(c1)OCO2)c1ccc(-c2ccc(Cl)cc2)o1	-2%	32µM*	?	-27%	?	-4%
Cc1nnc(C)c2c(C)n(-c3ccc(Br)cc3)c(C)c12	0%	5%	4µM*	1%	?	-1%
Brc1ccc(-c2nnc3n2-c2ccccc2CC3)cc1	0%	-1%	?	-11%	?	1%
